Compound activity (PubChem BioAssay)
SW480 rerep: induces DNA re-replication in SW480 colon adenocarcinoma cells | SW480 DNA re-replication, Hoechst DNA content imaging, 48 h | Potency, µM (top dose mostly 46.1 µM), for inactives: top-dose re-replication activation, most hits filed as activators | 1.8% of 340,000 active | AID 624297; note: potency is the fitted concentration of half-maximal effect; % of control where 0% means no effect; nearly all actives have a fitted effect of over 55% in size
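Quantitative HTS format with DMSO vehicle controls; 48 hr drug incubation at 37 C, then 40 min Hoechst staining and scanning imager measurement at 405 nm excitation.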
RORgamma inh: inhibitors of mouse ROR gamma transcriptional activity. Potency, µM (doses to about 53.6 µM), for the others: at the top dose activity change, negative = inhibition, hits mostly inhibitors. Drosophila S2 Gal4-RORgamma UAS-luciferase reporter, 20 h. P51450. 5.4% of 310,000 active; note: potency is the fitted concentration of half-maximal effect; % is set by controls: 0 for no effect and ±100 for the full control effect; nearly all actives have a fitted effect of over 60% in size
Target sequence (P51450 whole entry, looked up, the tested form may be a part): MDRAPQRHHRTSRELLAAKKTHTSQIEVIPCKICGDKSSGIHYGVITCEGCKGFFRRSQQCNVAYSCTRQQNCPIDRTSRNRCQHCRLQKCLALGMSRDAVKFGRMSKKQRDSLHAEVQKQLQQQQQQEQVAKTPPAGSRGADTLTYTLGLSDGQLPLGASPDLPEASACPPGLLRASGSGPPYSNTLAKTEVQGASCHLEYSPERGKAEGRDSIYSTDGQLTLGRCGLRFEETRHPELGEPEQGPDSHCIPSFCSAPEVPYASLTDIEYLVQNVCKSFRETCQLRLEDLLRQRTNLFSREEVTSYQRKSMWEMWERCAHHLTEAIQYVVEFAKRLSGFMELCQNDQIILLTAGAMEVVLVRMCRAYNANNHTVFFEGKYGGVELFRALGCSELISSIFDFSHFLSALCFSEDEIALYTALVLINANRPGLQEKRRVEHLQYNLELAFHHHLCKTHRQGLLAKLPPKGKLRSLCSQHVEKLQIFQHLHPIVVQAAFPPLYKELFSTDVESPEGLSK
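Using a luciferase readout, inhibitors were identified by reduced reporter activity in Drosophila cells coexpressing a copper-inducible Gal4–ROR gamma fusion and UAS-driven Photinus luciferase, incubated 20 hr after 700 uM copper sulfate.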
IL-1B inflam inh: inhibitors of inflammasome signaling (IL-1 beta secretion); activity change, % at 57.5 µM; THP-1 LPS/ATP IL-1B secretion, AlphaLISA, 16 h; active compounds read low; 4.7% of 360,000 active; AID 743279; in the data active = activity change below about -50%; inconclusive = mostly about -30% to -49%; note: % is set by controls: 0 for no effect and ±100 for the full control effect
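THP-1 cells pretreated 1 hr with compounds (up to 57.5 uM final), then stimulated with LPS (250 ng/mL final) plus ATP (1.25 mM final); secreted IL-1B measured by AlphaLISA after 16 hr, decreased signal indicating inhibition.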
MCF10A rereplic: induces DNA re-replication in MCF 10a normal breast cells | MCF 10A DNA re-replication, Hoechst nuclear intensity, 48 h | Potency, µM (top dose mostly 46.1 µM), for inactives: at the top dose activity, positive = re-replication, most hits filed as activators | 2.9% of 350,000 active | AID 624296; note: potency is the fitted concentration of half-maximal effect; % of control where 0% means no effect; nearly all actives have a fitted effect of over 50% in size
VP16 counter: inhibits Gal4-VP16 luciferase reporter, ROR gamma counter-screen | 3.5% of 310,000 active | Drosophila S2 Gal4-VP16 UAS-luciferase, luminescence, 20 h | Potency, µM (titrated, usually from 53.6 µM), inactives show top-dose activity, negative = inhibition, most hits filed as inhibitors;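 note: Gal4-VP16 expression switched on by copper sulfate through the metallothionein promoter; potency is the fitted concentration of half-maximal effect; % is set by controls: 0 for no effect and ±100 for the full control effect; nearly all actives have a fitted effect of over 50% in size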
Active calls of the source: *; i = inactive; ? = inconclusive; · = no result shown; [ ] = remark or other dose. Hits are enriched below; roughly 11% of the tested compounds scored in any of these assays. Unless noted, calls come from the whole dose curve; as a rule, active = well fitted curve in the direction sought with a large enough effect; inconclusive = small, poorly fitted or top-dose-only effect, or another doubt; inactive = no such curve, though single readings can be large; an effect the other way counts as inactive or inconclusive.

SMILES	SW480 rerep	RORgamma inh	IL-1B inflam inh	MCF10A rereplic	VP16 counter
Cc1ccc(C)c(SCC(=O)OC/C(O)=C(\C#N)c2nc3ccccc3[nH]2)c1	?	10µM*	-97.3*	12.2%	?
O=C(Nc1ccc(Cl)cc1)/C(=C/c1ccc([N+](=O)[O-])cc1)c1nc2ccccc2s1	·	5.01µM*	·	·	5.01µM*
Cc1noc(C)c1-c1ccc2ncnc(NCc3cccc(Cl)c3)c2c1	·	-15.0%	·	·	9.1%
COc1ccc(CNC(=O)CN(C(=O)c2csnn2)c2ccc(F)cc2)cc1	-10.7%	16.7%	-0.2	-37.7%	2.5%
COC(=O)[C@]1(C)N[C@H](CN(C)S(=O)(=O)c2ccc(F)cc2)[C@@H]2C(=O)N(C)C(=O)[C@@H]21	-18.6%	·	31.8	?	·
Clc1ccc(-c2nc(NCCCN3CCOCC3)c3ccccc3n2)cc1	?	7.8%	-75.3*	10.3%	1.7%
CC(=O)N(C)C[C@@H]1Oc2ncc(C#Cc3ccc(F)cc3)cc2C(=O)N([C@@H](C)CO)C[C@H]1C	·	·	20.7	·	·
CC(=O)Nc1cccc(NC(=O)c2ccc3c(c2)CCN3S(=O)(=O)c2ccccc2)c1	?	13.7%	?	2.6%	1.8%
CCCCCCCCOc1ccc(C(=O)O)cc1	-2.6%	25.2%	12.8	-31.7%	-8.0%
CN(C)Cc1ccccc1-c1cc(N(C)Cc2ccco2)ncn1	·	6.6%	·	·	-10.8%
O=S(=O)(/N=C(/Nc1cccc2ccccc12)c1ccc(F)cc1)c1ccccc1	5.1%	13.9%	-19.2	7.6%	22.9%
O=C(/C=C/c1ccco1)NC(=S)Nc1ccc(O)c(-c2nc3ccccc3s2)c1	?	2µM*	25.7	8.2µM*	2µM*
O=C(NCc1cccc(C(F)(F)F)c1)C1CC(c2ccccc2C(F)(F)F)=NO1 (centres undefined)	?	29.9%	34.9	23.1µM*	0.1%
CCC(=O)N1c2ccc(S(=O)(=O)N3CCN(c4ccc([N+](=O)[O-])cc4)CC3)cc2CC1C (centres undefined)	16.4%	?	5.0	-2.5%	?
O=C1Nc2ccccc2-c2nnnn2C1N1CCCC1 (centres undefined)	·	·	50.9	·	·
O=C(Nc1ccccc1Cl)N(Cc1nc2ccccc2c(=O)[nH]1)Cc1cccs1	0.7%	11.2µM*	-2.3	2.9%	?
Fc1ccc(-c2nc3n(n2)Cc2ccccc2-3)cc1	0.6%	0.0%	35.8	13.9%	?
O=C(NCc1ccco1)c1[nH]c(C(F)(F)F)nc1-c1ccccc1	·	·	2.2	·	·
O=C(N/N=C/C=C/c1ccccc1[N+](=O)[O-])c1ccncc1	0.8%	11.2µM*	19.8	-2.5%	20µM*
COc1ccc(C(=O)NC(=S)N2CCCCC2)cc1	?	-20.6%	-13.4	6.2%	-8.3%
CCCCNC(=S)Nc1cc(S(=O)(=O)N2CCCCC2)ccc1C	3.4%	5.62µM*	1.5	-1.8%	10µM*
C/C(=N\Nc1ccc(S(N)(=O)=O)cc1[N+](=O)[O-])c1cccnc1	-3.9%	-14.3%	2.3	6.5%	0.5%
CCOC(=O)C(=O)Nc1cc([N+](=O)[O-])ccc1C	·	-0.8%	0.0	-0.9%	-8.5%
Cn1c(SCC(=O)NCC2CCCO2)ncc(C(=O)Nc2ccc(Cl)cc2)c1=O (centres undefined)	4.61µM*	·	-14.7	18.4µM*	·
CCOc1ccc(C(=O)C2CCN(CC(=O)Nc3ccccc3N3CCOCC3)CC2)cc1	?	3.8%	-25.1	7.31µM*	?
SMILES	SW480 rerep	RORgamma inh	IL-1B inflam inh	MCF10A rereplic	VP16 counter
COCCNC(=O)C1(C)CCN(C(=O)c2sc(-c3ccccc3)nc2C)C1 (centres undefined)	·	·	0.0	·	·
O=C(c1c(F)cccc1F)N1CCN(c2cccc(C(F)(F)F)c2)CC1	0.4%	?	-28.7	18.0%	17.8µM*
COc1cccc(-c2nnn(CC(=O)N3CCC(C)CC3)n2)c1	0.4%	34.5%	-11.3	7.9%	27.0%
COc1ccc(CCNS(=O)(=O)c2cc3c4c(c2)CCN4C(=O)CC3)cc1OC	1.6%	·	-10.4	0.0%	·
Cn1cc(/C=N/NC(=O)c2cccc([N+](=O)[O-])c2)c2ccccc21	0.0%	0.501µM*	34.3	9.0%	?
CC(=C/c1ccc(C(C)C)cc1)/C=N/NC(=O)c1ccncc1	-3.8%	-8.6%	-7.1	20.6µM*	-2.8%
C/C(CCN1CCCc2nc(C)c(C)cc21)=N\O[C@@H](C)CN1CCCCc2nc(C)c(C)cc21	·	4.1%[10 µM]	·	·	-6.3%[10 µM]
CCCCCCCCCCCCCCCC(=O)OCC(O)C1OC(=O)C(O)=C1O (centres undefined)	·	3.7%	·	·	-0.2%
COc1ccccc1C(=O)N1CCN(c2nc3cc(C)c(C)cc3cc2C#N)CC1	?	31.0%	-67.1*	?	5.6%
CCN(CC)S(=O)(=O)c1ccc(Oc2ccc(S(=O)(=O)N(CC)CC)cc2)cc1	0.9%	?	?	6.6%	7.08µM*
COc1ccc(-c2cc(C(=O)N/N=C/c3cccnc3)c3cc(C)cc(C)c3n2)cc1	?	-3.9%	i	16.4µM*	?
Cc1c(C(=O)Nc2cccc(Cl)c2)oc2ccc(S(=O)(=O)N3CCC4(CC3)OCCO4)cc12	3.66µM*	22.9%	0.0	5.8µM*	-0.9%
COc1ccc(NC(=S)c2ccncc2)cc1	?	32.8%	0.0	-45.4%	5.4%
Cc1nc(Nc2nc(-c3ccccc3)cc(=O)[nH]2)nc2ccccc12	?	·	-64.5*	?	·
CCC(C)[C@H]1CNCCN1CCC12CC3CC(CC(C3)C1)C2 (some centres undefined)	-4.1%	·	-61.8*	0.0%	·
COc1ccc(-c2cc(C(=O)Nc3ccccc3N3CCOCC3)c3ccccc3n2)cc1OC	?	24.9%	-51.8*	16.4µM*	-0.7%
O=S(=O)(Nc1cccc2cccnc12)c1ccc(Br)s1	·	0.562µM*	·	·	1.12µM*
COCCNC(=O)C1(C)CCCN(C(=O)c2ccc3snnc3c2)C1 (centres undefined)	·	·	-7.7	·	·
O=C1c2ccccc2CN1C(CO)Cc1ccccc1 (centres undefined)	-13.5%	-11.3%	-3.1	-8.7%	-3.4%
O=C(CNc1ccccc1)N/N=C/c1ccc([N+](=O)[O-])o1	13.1%	1.3%	?	4.0%	?
O=C(CSc1nc(C2CC2)nc2ccccc12)Nc1ccccc1Cl	-14.0%	-11.5%	-3.7	-2.0%	-2.7%
O=C(NCCN1CCC(n2c(=O)[nH]c3ccccc32)CC1)c1c(F)cccc1F	·	·	-64.1*	·	·
Cc1ccc(N(CC(=O)Nc2ccc(-c3nc4ccc(C)cc4s3)cc2)S(C)(=O)=O)cc1	?	-42.8%	4.0	16.4µM*	-6.1%
